# Test results reported in PubChem BioAssay.
# Experiment: modulators of S6 phosphorylation in cells, primary screen, cell-based, A549, cytoblot, luminescence, serum-stimulated (AID 1158);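 further: serum-stimulated A549 lung adenocarcinoma cells; signal is phosphorylated S6 detected by cytoblot immunostaining with HRP secondary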
# Settings: A549 phospho-S6 cytoblot, 5 h, higher = more signal
row,Structure (SMILES),z-score
1,CN1C(=O)C2C=CC(C(O)c3c(F)cccc3Cl)N(Nc3ccccc3)C2C1=O (centres undefined),-0.809
2,COC(=O)c1c(CC[C@@H](CO)NC(=O)N[C@H](Cn2cc(-c3ccccc3C)nn2)C(C)C)oc(C(C)=O)c1C(=O)OC,1.29
3,C=CCOC(=O)[C@@H]1[C@H]2C(=O)O[C@H](c3ccccc3)[C@H](c3ccccc3)N2[C@H](c2ccc(OCCOC(=O)[C@H]3C[C@H]4C(=O)N[C@@H](CCCCN(C)C)C(=O)N4[C@H]3c3cccc(OCCO)c3)cc2)[C@@]12C(=O)Nc1ccc(I)cc12,-0.714
4,COc1ccc([Si](C)(C)[C@@H]2[C@@H](CCO)O[C@]3(C(=O)N(Cc4cccc(N5C(=O)c6ccccc6Oc6ccccc65)c4)c4ccccc43)[C@H]2C)cc1,0.243
5,C=CC[C@]1(C(=O)N(C)C)N=C(c2ccc(OCCCO)cc2)O[C@H]1c1ccccc1N=[N+]=[N-],-0.219
6,COCCOC(=O)N1C(=O)[C@@]2(c3cc(C#CCC(C(=O)OC)C(=O)OC)ccc31)[C@H](c1ccc(OCCO)cc1)N1[C@H](c3ccccc3)[C@H](c3ccccc3)OC(=O)[C@H]1[C@@H]2C(=O)N1CCN(c2ncccn2)CC1,1.72
7,COCCOC(=O)N1C(=O)[C@@]2(c3cc(C#CC4(O)CCCCCC4)ccc31)[C@H](c1ccccc1OCCO)N1[C@H](c3ccccc3)[C@H](c3ccccc3)OC(=O)[C@H]1[C@@H]2C(N)=O,-0.255
8,C=CCNC(=O)[C@H]1[C@@H]2C(=O)O[C@@H](c3ccccc3)[C@@H](c3ccccc3)N2[C@@H](c2ccccc2OCCO)[C@]12C(=O)N(C(=O)OCCOC)c1ccc(C#CC3=CCCCC3)cc12,-0.321
9,C=CCN1C(=O)[C@@]2(O[C@@H](CCn3cc([C@H](O)c4ccccc4)nn3)[C@H]([Si](C)(C)c3ccc(OC)cc3)[C@H]2C)c2ccccc21,0.32
